The supplement of paper PMC6555819

Key:
Assay in all cases: PBM binding z-score (relative to random genomic background probes); higher = stronger binding; sequences stand for … in GC…GCGATTGACAGCGTAGAATGAAGG
[1] = test system: PPARg:RXRa DBDmut IVT, anti-RXR (DBD mutation: RXRa K156A/R161A, NR concentration 270 nM, RXRa partner concentration 90 nM)
How it was run: (§1)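 Ligand-free nuclear receptor dimers were applied to custom Agilent 4×180K protein-binding microarrays whose double-stranded probes carried direct-repeat seeds, single-nucleotide variants, half-site ablations and random human genomic background sequences in 34-nt variable regions. Incubation lasted 1 h. Binding z-scores were computed against the random background probes from regression-normalized fluorescence.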

[2] = test system: PPARg:RXRa IVT, anti-PPARg (NR concentration 270 nM, RXRa partner concentration 90 nM)
How it was run: as §1

[3] = test system: PPARg DBDmut:RXRa IVT, anti-PPARg (DBD mutation: PPARg1 K132A/R137A, NR concentration 270 nM, RXRa partner concentration 90 nM)
How it was run: as §1

[4] = test system: PPARg DBDmut IVT, anti-PPARg (DBD mutation: PPARg1 K132A/R137A, NR concentration 270 nM)
How it was run: as §1

[5] = test system: PPARg homodimer (NR concentration 180 nM)
How it was run: as §1

[6] = test system: PXR:RXRa (NR concentration 270 nM, RXRa partner concentration 90 nM)
How it was run: as §1

[7] = test system: PXR homodimer (NR concentration 270 nM)
How it was run: as §1

[8] = test system: RARa:RXR (NR concentration 270 nM, RXRa partner concentration 90 nM)
How it was run: as §1

[9] = test system: RARa homodimer (NR concentration 270 nM)
How it was run: as §1

[10] = test system: RARb:RXRa (NR concentration 270 nM, RXRa partner concentration 90 nM)
How it was run: as §1

Row | Sequence | PBM binding z-score [1] | PBM binding z-score [2] | PBM binding z-score [3] | PBM binding z-score [4] | PBM binding z-score [5] | PBM binding z-score [6] | PBM binding z-score [7] | PBM binding z-score [8] | PBM binding z-score [9] | PBM binding z-score [10]
1 | ATATGTAGGTTAGCTGGGGTCATCCAGACTAGGC | 6.84 | 6.06 | 1.71 | 0.818 | 2.58 | 6.14 | 1.99 | 5.79 | 1.43 | 3.34
2 | CCTTTTAGTTGACCATAAGGGCAACCGAAGCTCG | 0.494 | 1.26 | 0.935 | 0.61 | 1.45 | 0.87 | 0.536 | 0.957 | 1.78 | 1.86
3 | AAAGACAGGTGATGAAGGTAACTCAGGCTATCAT | 0.0134 | 0.744 | 0.665 | -0.142 | 0.408 | 0.0948 | 0.956 | 0.223 | 1 | 0.438
4 | ATCTCTAGGTTACAAGTTCAGTGAAAGAGAGGAC | 4.27 | 4.41 | 1.99 | 3.28 | 2.22 | 2.38 | 2.41 | 2.03 | 1.88 | 2.69
5 | TGTATTAGTTGAAGGGCAACCGACGAGTCCGTTT | 0.404 | 0.87 | 0.403 | 1.05 | 1.27 | 0.63 | 0.962 | 0.3 | 0.995 | 1.5
6 | GCTTTTAGTTGAAAGGGCAACCGAATGATTCTCG | 0.524 | 0.732 | 0.316 | 0.582 | 0.658 | 0.695 | -0.255 | 0.953 | -0.0621 | 2.16
7 | TCCTATAGGTAATACAGGTGAAAGTCGGCATCTA | 2.84 | 2.12 | 0.665 | 0.687 | 0.164 | 0.43 | -0.159 | 0.537 | 0.724 | 0.581
8 | GTACCAAGGTGAATAGGTGGTTGATGAGTAGGCG | 1.79 | 1.93 | 0.268 | -0.307 | 0.741 | -0.428 | 0.469 | -0.021 | 0.656 | 1.21
9 | TATACAGGGTCAAAGGCCAGAGTTCGAATGTCGA | 2.55 | 4.54 | 1.63 | 2 | 3.99 | 5.44 | 2.54 | 6.63 | 1.14 | 4.53
10 | CCTACTGGGCCAAAAAGGTGATTGATGCCGATAA | 2.58 | 2.98 | -0.0281 | -0.242 | 0.459 | -0.0996 | -0.324 | -0.0994 | -0.0492 | 0.271
11 | GCTTGTAGATCAAGATTAAGAAAGACTAAGCTAA | 0.366 | -0.13 | 0.0686 | 0.0924 | -0.256 | -0.671 | -0.582 | -0.252 | -0.194 | -0.426
12 | CGTCCAAGGTCAAAGGGCAGTGAAGAGATGACGG | 2.96 | 4.49 | 0.0203 | 0.196 | 2.9 | 4.98 | 1.24 | 6.27 | 1.01 | 5.36
13 | AGTCAAAGTTCAGAACGAGGTAACGTAAAGCACG | 0.0651 | 2.1 | 0.709 | 0.236 | 1.58 | 3.14 | 1.5 | 2.94 | 0.271 | 4.01
14 | TCTCGGAGGACACGAAAGATCAGAGCTCGACATC | 1.5 | 0.155 | -0.549 | -1.75 | -1.47 | -0.243 | -0.552 | -0.0104 | -0.742 | 1.17
15 | ACAGACAGGTGAGTGACGGTAACTCAGCTGGACG | 0.522 | 0.563 | 0.246 | 0.557 | -0.526 | -0.527 | -0.705 | -0.525 | -0.487 | 0.377
16 | ATACCAAGGTGATCGTGAGGTCGTTGTTACTAAC | 0.34 | 1.36 | 0.414 | 0.123 | 1.05 | 2.84 | 1.29 | 2.11 | 0.23 | 1.3
17 | TCGAGTGGGTTAGGGGCATTCAGAATGGCGTCGA | 1.25 | 0.919 | -0.337 | -0.345 | 0.908 | 1.04 | 0.501 | 0.739 | 0.24 | 0.943
18 | CCTGCTAGGTCATGGTCAGCAAATCTACAGTATG | 4.25 | 3.63 | 0.173 | -0.183 | 1.03 | 1.15 | -0.302 | 2.22 | 0.017 | 3.7
19 | TCTATTAGTTGATTAGGGCAACCAAAACAGCGGA | 2 | 1.72 | 1.55 | 1.68 | 0.9 | 0.429 | 0.323 | 0.556 | 1.11 | 0.905
20 | CAAACTAGGTCACCGGAAGGTCAAAATCCGCATG | 8.74 | 9.07 | 7.15 | 5.58 | 9.41 | 5.86 | 1.73 | 7.2 | 3.23 | 5.11
21 | GTACCAATGTGAATAGGTCGTTGATGAGTAGGCG | -0.469 | -0.105 | -0.359 | 0.0422 | 0.0773 | -0.176 | -0.211 | 0.0838 | 0.262 | 0.00696
22 | TGTCAAAGTTCAAAGGTAACGTAGGTATCCACAC | 0.105 | 4.5 | 1.01 | 1.42 | 2.88 | 5.78 | 3.36 | 6.75 | 1.57 | 5.06
23 | GATACAGGGTCAGCTAGAGCCCAGAGTATGGAAA | 0.771 | 2.13 | -0.422 | -0.697 | 1.06 | 1.83 | -0.197 | 2.74 | -0.316 | 3.81
24 | TCGGGTAGGTTAGTCGGGGCATTCAGCCAACATA | 1.77 | 1.67 | 0.234 | 0.0537 | 0.765 | 0.737 | 0.967 | 0.254 | 0.816 | 1.21
